Data taken from PubChem BioAssay (NCI).
Where “and” joins values, the source holds several entries; their conditions need not be identical. Equal values may be shown once. This is part of a sample that, as a whole, favours compounds with a hit. Of some 83,000 tested, about 20% had one in any assay.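 Single-concentration screen, 48 h exposure, 96-well plates. Endpoint: percent growth. Below 10 = active.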

What was measured:
Assay in all cases: NCI-60 one-dose screen, 48 h (100 = growth as untreated, 0 = no growth, -100 = all killed)
Conditions in all cases: 10 µM unless noted
[1] = tested on: RPMI-8226 leukemia
[2] = tested on: OVCAR-8 ovarian
[3] = tested on: OVCAR-5 ovarian
[4] = tested on: OVCAR-4 ovarian
[5] = tested on: SK-OV-3 ovarian
[6] = tested on: IGROV1 ovarian
[7] = tested on: OVCAR-3 ovarian
[8] = tested on: HS 578T breast
[9] = tested on: NCI/ADR-RES ovarian
[10] = tested on: T-47D breast
[11] = tested on: BT-549 breast
[12] = tested on: MDA-MB-435 melanoma
[13] = tested on: SW-620 colon
[14] = tested on: MCF7 breast
[15] = tested on: HCT-116 colon
[16] = tested on: HCC-2998 colon
[17] = tested on: KM12 colon

Measured: growth

CSc1nc(N)c(N)c(N)n1
inactive: [1] 102% | [2] 103% | [3] 120% | [4] 103% | [5] 81.3% | [6] 108% | [7] 113% | [8] 111% | [9] 110% | [10] 97.2% | [11] 101% | [12] 112% | [13] 104% | [14] 105% | [15] 86.5% | [16] 109% | [17] 104%

CCCC(=O)Oc1ccc2ccccc2c1
inactive: [1] 94.4% | [2] 94.6% | [3] 117% | [4] 105% | [5] 91.8% | [6] 106% | [7] 113% | [8] 92.7% | [9] 102% | [12] 106% | [13] 92.1% | [14] 101% | [15] 101% | [16] 97.9% | [17] 113%

CC(C)(C)OC(=O)CC1(O)CCCCC1
inactive: [1] 107% | [2] 108% | [3] 115% | [4] 97.9% | [5] 105% | [6] 114% | [7] 108% | [8] 102% | [9] 107% | [10] 99.8% | [11] 110% | [12] 102% | [13] 103% | [14] 101% | [15] 102% | [16] 106% | [17] 107%

O=C(OCc1ccccc1)c1ccccc1
inactive: [1] 99.5% | [2] 101% and 95.7% | [3] 102% and 91.7% | [4] 108% | [5] 99.1% and 93.6% | [7] 116% | [8] 105% | [9] 107% and 99.7% | [10] 96% and 87.9% | [11] 109% and 102% | [12] 105% and 112% | [13] 110% and 105% | [14] 107% and 94.3% | [15] 108% and 93.7% | [16] 102% and 93.9% | [17] 104% and 102%

O=c1[nH]c(=O)c2[nH]c(=O)[nH]c2[nH]1
inactive: [1] 101% | [2] 102% | [3] 99.7% | [4] 109% | [5] 115% | [6] 106% | [7] 107% | [8] 102% | [9] 106% | [10] 103% | [12] 100% | [13] 94.3% | [14] 92.1% | [15] 94.6% | [16] 107% | [17] 104%

O=C(O)/C=C/C=C/c1ccccc1
inactive: [1] 112% and 99.7% | [2] 102% and 109% | [3] 103% and 96.8% | [4] 116% and 108% | [5] 113% and 104% | [6] 105% and 110% | [7] 124% and 98.8% | [8] 109% and 108% | [9] 111% and 102% | [10] 100% and 105% | [11] 103% and 107% | [12] 105% and 111% | [13] 104% and 103% | [14] 92.9% and 94.4% | [15] 101% and 96% | [16] 104% | [17] 105% and 103%

CC1(C)OC(=O)C(=Cc2ccc(C#N)cc2)C(=O)O1
inactive: [1] 101% and 103% | [2] 94.5% and 97.8% | [3] 107% and 113% | [4] 115% and 98.3% | [5] 104% and 106% | [7] 111% and 105% | [8] 99.3% and 104% | [9] 106% and 110% | [10] 86.4% and 102% | [11] 109% and 103% | [12] 108% and 105% | [13] 100% and 104% | [14] 104% and 95.6% | [15] 96.5% and 108% | [16] 112% and 105% | [17] 105% and 115%
